Compound activity from PubChem.
An excerpt weighted towards active compounds, which were near 2.3% of everything screened.
Nrf2 ARE act: activates Nrf2 signaling; hit rate 0.31% among 410,000; Potency, µM (top dose mostly 46.1 µM), inactives show at the highest dose activation, actives largely listed as activators; AREc32 ARE-luciferase reporter (MCF7-derived line), luminescence, 24 h; also: potency is read from the fitted curve at half-maximal effect; % of control where 0% means no effect; nearly all actives have a fitted effect of over 65% in size
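Reporter line AREc32 (ARE-Fluc), seeded overnight in OPTI-MEM with 5% FBS; compound pin-transferred, 24 hr at 37 deg C, 5% CO2; luminescent read-out.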
Nrf2 inh: Nrf2 pathway inhibition; A549 ARE-Fluc reporter, luciferase luminescence, 18-24 h; Potency, µM (titrated, usually from 46 µM), for inactives: top-dose activity change, negative = inhibition, actives largely listed as inhibitors; hit rate 2.1% among 360,000; AID 504444; also: potency is read from the fitted curve at half-maximal effect; % is scaled to controls: 0 for no effect and ±100 for the full control effect; nearly all actives have a fitted effect of over 60% in size
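Reporter: ARE-Fluc in A549. Exposure: 18-24 h, 37 °C, 5% CO2, 5% FBS OPTI-MEM. Readouts: fluorescent cytotoxicity (CellTiter-Fluor), then luminescent Nrf2 signal after BugLite.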
Apoferritin bind: candidate novel general anesthetic via apoferritin binding; apoferritin/1-aminoanthracene competitive binding, fluorescence; Potency, µM (doses to about 77.5 µM), for the others: at the highest dose activity change, negative = displacement, most hits filed as inhibitors; hit rate 0.074% among 350,000; AID 485281; P02791; also: potency is read from the fitted curve at half-maximal effect; % is scaled to controls: 0 for no effect and ±100 for the full control effect; nearly all actives have a fitted effect of over 20% in size
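Steps: apoferritin (10 uM) was premixed with half-saturated 1-AMA in PBS, compounds were pin-transferred, plates stood 10 min at room temperature, fluorescence was read at 380/535 nm, and curves were fitted with a Hill equation.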
A549 viability: A549 cytotoxicity, counter-screen for Nrf2 inhibitors | hit rate 0.16% among 390,000 | A549 ARE-Fluc cells, CellTiter-Fluor viability, 18-24 h | Potency, µM (highest dose often 46 µM), inactives show at the top dose activity change, negative = cytotoxicity, usual class: inhibitors; also: potency is read from the fitted curve at half-maximal effect; % is scaled to controls: 0 for no effect and ±100 for the full control effect
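A549 ARE_Fluc cells in 5% FBS OPTI-MEM were exposed to compounds in concentration-response for 18-24 h at 37 deg C. Viability was read by CellTiter-Fluor fluorescence (Ex 405/Em 525) after 30 min, before the luciferase read.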
IDH1 R132H inh: inhibitors of human mutant IDH1 R132H; O75874; IDH1-R132H enzyme, NADPH consumption, diaphorase/resazurin fluorescence; Potency, µM (series often up to 76.6 µM), without a hit: at the highest dose activity change, negative = inhibition, most hits filed as inhibitors; hit rate 0.093% among 390,000; AID 602179; also: potency is read from the fitted curve at half-maximal effect; % is scaled to controls: 0 for no effect and ±100 for the full control effect; nearly all actives have a fitted effect of over 65% in size
Target sequence (O75874 whole entry R132H, stated change not applied): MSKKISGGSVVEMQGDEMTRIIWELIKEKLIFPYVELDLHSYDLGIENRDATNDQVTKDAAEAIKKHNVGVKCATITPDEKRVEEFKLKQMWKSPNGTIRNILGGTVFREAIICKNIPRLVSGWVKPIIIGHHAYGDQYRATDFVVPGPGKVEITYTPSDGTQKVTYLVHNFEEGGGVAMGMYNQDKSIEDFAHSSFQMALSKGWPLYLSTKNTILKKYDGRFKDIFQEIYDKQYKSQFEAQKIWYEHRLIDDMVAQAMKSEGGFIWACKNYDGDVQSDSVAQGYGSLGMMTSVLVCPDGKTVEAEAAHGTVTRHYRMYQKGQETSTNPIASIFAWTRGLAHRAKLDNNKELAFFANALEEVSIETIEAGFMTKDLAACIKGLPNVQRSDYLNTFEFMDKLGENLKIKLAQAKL
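IDH1-R132H (0.5 ug/mL) preincubated 30 min with compound, then NADPH (0.016 mM) and alpha-KG (2 mM) added; 80 min at RT, pH 7.5. Remaining NADPH coupled via diaphorase/resazurin to fluorescence (540/590 nm); concentration-response curves normalized to no-enzyme control.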
Giardia kill: kills Giardia lamblia | Giardia lamblia trophozoite viability | activity change, % at 7.66 µM, hits read low | hit rate 0.15% among 340,000 | AID 540267; in the data active = activity change below about -80%; inconclusive = between about -30% and that limit;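 also: parasites exposed to compound for two days anaerobically before the ATP read; % is scaled to controls: 0 for no effect and ±100 for the full control effect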
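Anaerobic 48 hrs incubation at 37 deg C of 100 trophozoites/well with test compounds; ATPLite 1-Step luminescence, 15-30 min RT, reports cellular ATP as viability.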
* hit, by the source's call; u = inconclusive; x = no result shown; [ ] = another dose, or the depositor's remark. Unless noted, calls follow the shape of the dose curve; as a rule, active = well fitted curve in the direction sought with a large enough effect; inconclusive = small, poorly fitted or top-dose-only effect, or another doubt; inactive = no such curve, though single readings can be large; an effect the other way counts as inactive or inconclusive.

SMILES | Nrf2 ARE act | Nrf2 inh | Apoferritin bind | A549 viability | IDH1 R132H inh | Giardia kill
CC1(C(=O)NS(=O)(=O)c2cccc(C#N)c2)CCN1C(=O)CCC1CCCC1 (configuration not stated) | -0.2% | x | x | x | x | x
COC(=O)c1sccc1NC(=O)c1cccc(F)c1 | 10µM* | 7.1% | x | -5.8% | 0.6% | 11.2
CSCC[C@H](NC(=O)c1cccc(S(=O)(=O)N2CCCCCC2)c1)c1nc2ccccc2[nH]1 | -0.5% | 18.4µM* | x | u | -8.2% | -5.0
CCN1CCN(c2c(S(=O)(=O)c3ccc(OC)cc3)cnc3cc(OC)c(OC)cc23)CC1 | 0.3% | 5.2% | -9.0% | -10.9% | -13.4% | x
CCn1c(=O)n(C2=C(CO)CN(CC3CCCCCCC3)CC2)c2ccccc21 | x | x | -8.5% | x | x | x
COc1cccc(S(=O)(=O)NCc2ccc(C(=O)N3CCN(c4ccccc4)CC3)cc2)c1 | 0.4% | u | 39.4% | 1.8% | -9.9% | -17.2
CCN(CC)S(=O)(=O)c1cc(NC(=O)CSc2nnc(N)s2)ccc1C | -0.9% | 3.3% | x | -3.4% | 8.9% | -5.6
COc1cccc(OCCSc2nc3ccccc3n2CC(=O)N2CCCCC2)c1 | 1.1% | 18.4µM* | u | -14.6% | 7.1% | x
COc1cc(C(=O)Nc2nc(-c3cc(C)ccc3C)c(C)s2)ccc1OCC(=O)Nc1ccc(F)cc1 | -0.4% | u | 9.3% | 0.5% | -1.0% | 6.0
CC(=O)Nc1cccc(NC(=O)CSc2cn(CC(=O)N(C(C)C)C(C)C)c3ccccc23)c1 | 3.3% | -13.5% | -14.1% | 2.5% | -5.0% | x
CCOc1ccc(C(=O)Nc2nc3ccccc3[nH]2)cc1OCC | 6.8% | 10.3µM* | u | -12.1% | -7.7% | 1.1
CCOc1ccccc1NC(=O)C1=C(C)Nc2ncnn2C1c1ccco1 (configuration not stated) | 4.4% | x | 4.4% | -11.8% | -2.9% | x
COc1ccc(OC)c(CCNC(=O)c2cc3c(-c4ccccc4F)nn(C)c3s2)c1 | -0.3% | 20.6µM* | 36.9% | -1.7% | 8.6% | x
Cc1ccc(C2=C(c3ccc([N+](=O)[O-])cc3)C(=O)OC2)cc1C | 2.9% | 23.1µM* | -20.7% | -17.2% | -2.4% | 5.9
Cc1ccc(NNC(=O)C(O)(c2cccc(C(F)(F)F)c2)c2cccc(C(F)(F)F)c2)cc1 | 3.0% | 23.1µM* | -3.5% | u | -22.9% | -10.0
Cc1ccc(CNC(=O)c2cc(S(=O)(=O)N3CCCCC3)ccc2N2CCOCC2)cc1 | -0.9% | 20.6µM* | x | u | -1.0% | -15.0
COC(=O)c1nc(Nc2cc(F)cc(F)c2)nc(NC2CCCC2)n1 | x | 17.2% | x | 1.4% | x | x
CC(C)CC(N)c1csc(NC(=O)Nc2ccccc2C(C)(C)C)n1 (configuration not stated) | -0.8% | x | x | x | x | x
CC(=O)OCC(=O)[C@@]1(OC(C)=O)[C@@H](C)C[C@H]2[C@@H]3C[C@H](F)C4=CC(=O)C=C[C@]4(C)[C@@]3(F)[C@@H](O)C[C@@]21C | 2.0% | 0.0092µM* | -10.1% | 4.9% | 7.1% | 70.9
